Sampled rows, rich in hits. Any-hit rate of the full collection: about 28%.
CYP2C9 inh: inhibitors of human CYP2C9 | P11712 | CYP2C9 Supersomes, luciferin-H conversion, luminescence | inhibition, % at 5 µM | 20% of 96,000 active;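 active = blocking of liver enzyme CYP2C9 beyond about 50% at 5 µM, limit read from the data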
CYP2C9 act: increases human cytochrome P450 2C9 activity; P11712; recombinant CYP2C9, luciferin-H conversion, luminescence; stronger effect = higher value; factor 1 = untreated enzyme, 0 = blocked; activation factor at 5 µM; 1.4% of 96,000 active; AID 1024;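 active = activation factor of 2 or more for CYP2C9 at a 5 µM dose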;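 note: 0 = sulfaphenazole-blocked wells and 1 = vehicle-only wells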
CYP2C19 inh: inhibitors of human CYP2C19; P33261; CYP2C19 Supersomes, luciferin-H EGE luminescence, 30 min; inhibition, % at 5 µM; 21% of 96,000 active; AID 778;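 active = CYP2C19 inhibition above a set limit at 5 µM in the primary screen, cut at about 50% in these data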;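 note: plate controls were negative control wells for no effect and 2.5 mM tranylcypromine positive control for full effect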
CYP2C19 activ: increases human CYP2C19 enzyme activity; recombinant CYP2C19, luciferin-H EGE luminescence; stronger effect = higher value; 0 = fully inhibited enzyme, 1 = untreated enzyme; AID 1025; activation factor at 5 µM; 96,000 tested, under 10 active;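 active = activation factor of at least 2 at 5 µM in the primary screen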;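 note: 0 = wells with 2.5 mM tranylcypromine and 1 = vehicle-only wells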
PLK1 inh: inhibitors of human PLK1 kinase; inhibition, % at 10 µM; recombinant PLK1 kinase, TR-FRET peptide phosphorylation; 0.53% of 97,000 active; P53350;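 active = inhibition of 50% or more in the single-concentration screen; inactive = inhibition below 50%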;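 note: 0% = DMSO max control and 100% = H-89 dihydrochloride min control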
Target sequence (P53350 whole entry, looked up): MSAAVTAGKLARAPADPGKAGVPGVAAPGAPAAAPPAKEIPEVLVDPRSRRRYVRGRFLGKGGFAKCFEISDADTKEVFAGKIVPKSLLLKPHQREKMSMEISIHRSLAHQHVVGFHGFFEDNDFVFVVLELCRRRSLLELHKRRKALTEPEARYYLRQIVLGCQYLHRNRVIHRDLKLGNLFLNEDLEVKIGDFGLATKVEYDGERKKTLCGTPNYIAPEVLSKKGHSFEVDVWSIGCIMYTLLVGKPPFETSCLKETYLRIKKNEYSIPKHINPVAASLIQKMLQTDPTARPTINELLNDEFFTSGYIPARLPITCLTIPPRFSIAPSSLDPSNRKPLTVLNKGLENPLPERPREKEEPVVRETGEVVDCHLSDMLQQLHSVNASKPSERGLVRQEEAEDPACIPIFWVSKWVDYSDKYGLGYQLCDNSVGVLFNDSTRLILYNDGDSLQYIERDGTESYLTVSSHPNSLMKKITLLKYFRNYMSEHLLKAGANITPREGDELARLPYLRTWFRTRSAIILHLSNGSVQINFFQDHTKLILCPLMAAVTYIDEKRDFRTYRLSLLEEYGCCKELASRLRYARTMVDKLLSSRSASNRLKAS
Plk1 PBD FP: Plk1 (human) PBD binding inhibition | 0.13% of 97,000 active | P53350 | Plk1 PBD phosphopeptide binding, fluorescence polarization | AID 693 | inhibition, %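 (tested at about 20 µM)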; in the data active = inhibition above about 34%, passing the limit was not always enough
An asterisk follows results filed as active; nt = no result given.

SMILES	CYP2C9 inh	CYP2C9 act	CYP2C19 inh	CYP2C19 activ	PLK1 inh	Plk1 PBD FP
Cc1ccc(-c2nn(C)c(=O)c3ccccc23)cc1CNC(=O)Cn1nc(-c2ccccc2)c2ccccc2c1=O	13.6	0.9	9.2	0.9	-12.9	-3.7
O=C(COC(=O)CNC(=O)C1CCCCC1)Nc1ccc2ccccc2c1	35.5	0.6	69.0*	0.3	-5.8	-21.5
Cn1c2ccccc2c(=O)n2c(=O)c3ccccc3cc12	55.8*	0.4	68.0*	0.3	-15.9	2.6
Cc1cc(NC(=O)Cn2cc(C(F)(F)F)cc(Cl)c2=O)no1	nt	nt	nt	nt	-11.9	8.8
CC1Cc2ccccc2N1S(=O)(=O)c1cccc(C(=O)c2nccn2C)c1 (centres undefined)	44.4	0.6	36.2	0.6	-9.4	24.0
COc1cc(CNc2ccc3[nH]c(=O)[nH]c3c2)cc(Br)c1OCC(=O)NC(C)(C)C	23.7	0.8	51.1*	0.5	-25.6	-7.0
O=C(CSc1nc2ccccc2c(=O)n1-c1ccccc1)N1CCCC1	51.0*	0.5	33.8	0.7	-7.0	-1.7
CCNc1nc2c(c(=O)n(Cc3ccccc3)c(=O)n2C)n1Cc1ccccc1	90.1*	0.1	84.3*	0.2	-1.7	-8.8
CCOc1ccc2nc(NCCCNS(=O)(=O)c3ccccc3)c(C#N)cc2c1	54.8*	0.5	36.4	0.6	-5.8	11.7
Nn1c(Nc2ccccc2)nc2ccccc2c1=O	3.2	1	-0.7	1	59.2*	3.6
CC(=O)Nc1ccccc1-c1nc2ccccc2nc1OCC(=O)c1ccc2ccccc2c1	67.9*	0.3	19.9	0.8	-14.9	-16.0
COc1ccccc1NC(=O)N1CCc2[nH]c3ccc(Cl)cc3c2C1	-60.3	1.6	30.4	0.7	-4.9	-30.9
COc1ccc(OCC(=O)Nc2cccc(NC(=O)COc3ccc(OC)cc3)n2)cc1	72.0*	0.3	43.8	0.6	-8.6	6.0
Cc1c(C(=O)N2CCCCC2)nnn1-c1nonc1N	-4.8	1	40.1	0.6	-5.8	-11.3
Cc1cc(C)c2c(=O)[nH]c(SCC(=O)Nc3ccccc3)nc2n1	20.8	0.8	16.7	0.8	52.3*	4.8
CC(CCc1ccccc1)NC(=O)c1nnc(Cc2ccc(Cl)cc2)o1 (centres undefined)	15.4	0.8	15.8	0.8	-16.2	-11.1
CCOc1ccc2ccccc2c1C(=O)N1CCOCC1	6.4	0.9	16.0	0.8	-7.6	3.3
CC(C)OC(=O)C1CC=CCC1C(=O)Nc1ccc(Cl)cc1 (centres undefined)	52.5*	0.5	91.3*	0.1	-9.9	-1.8
COc1ccc2[nH]c(=O)c(CN(CCO)C(=O)c3ccccc3F)cc2c1	5.7	0.9	-2.0	1	-13.3	-7.7
O=C(OCC1OC2C(Oc3nc(=O)ccn32)C1O)c1ccccc1 (centres undefined)	-26.0	1.3	-21.0	1.2	-9.4	7.1
Cn1c(C(=O)N2CCCc3ccccc32)cc2sccc21	30.8	0.7	71.0*	0.3	-6.7	-4.9
Cc1ccccc1C(=O)Nc1sc(C)c(C)c1C(=O)c1ccccc1	36.3	0.6	28.3	0.7	-12.7	9.0
COc1ccc(NC(=O)CN2CCC(C(N)=O)(N3CCCCC3)CC2)cc1	17.0	0.8	20.0	0.8	-1.9	-9.1
CN(C)CCOCCSc1ccc(Cl)cc1	6.4	0.9	13.1	0.9	-13.6	12.6
O=C(CS(=O)(=O)Cc1ccccc1)NCc1ccc2c(c1)OCO2	-2.6	1	1.2	1	-5.9	5.0
SMILES	CYP2C9 inh	CYP2C9 act	CYP2C19 inh	CYP2C19 activ	PLK1 inh	Plk1 PBD FP
O=C(Cc1ccccc1)N/N=C/c1ccccc1OCc1ccc(Cl)cc1	61.5*	0.4	23.9	0.8	4.7	4.1
COc1ccc(/C=N/NC(=O)c2nn(-c3ccccc3)c(=O)c3c(N)scc23)cc1	29.6	0.7	4.8	1	-3.7	-6.4
O=C(Nc1cccc(-c2nnc(-c3ccccc3)o2)c1)c1ccc(Br)o1	69.2*	0.3	33.4	0.7	-0.7	6.5
CCCC(=O)Nc1ccc2nc(SCC(=O)Nc3ccc(N4CCOCC4)c(Cl)c3)sc2c1	69.4*	0.3	40.1	0.6	-6.7	-4.6
CN(C)S(=O)(=O)c1ccc(NC(=O)COC(=O)c2ccccn2)cc1	-8.1	1.1	-2.8	1	-4.8	-25.5
Cc1cc(NC(=O)COC(=O)c2cc3c(s2)CCC(C)C3)no1 (centres undefined)	32.0	0.7	27.6	0.7	-3.6	-8.2
Fc1ccc(Cn2c(SCc3ccc(F)c(C(F)(F)F)c3)nnc2C(F)(F)F)cc1	56.1*	0.4	64.0*	0.4	-9.6	18.0
CCOc1ccccc1CNC(=O)CCN1C(=O)COc2ccccc21	-85.9	1.9	74.7*	0.3	-3.3	0.1
O=C(NCc1ccc(Cl)c(Cl)c1)c1ccco1	nt	nt	nt	nt	-8.2	6.7
CCOC(=O)c1cnn(-c2nc3sc4c(c3c(=O)[nH]2)CCCC4)c1N	-8.2	1.1	-18.3	1.2	nt	nt
Cc1cc(N2CCN(c3ccccc3Cl)CC2)n2cc(-c3ccccc3)nc2n1	57.9*	0.4	8.3	0.9	-2.8	-43.5
CCc1nn(C(C)C(=O)N2CCc3ccccc3C2)c(=O)c2cc3occc3n12 (centres undefined)	60.7*	0.4	93.9*	0.1	nt	nt
CCOc1ccc(S(=O)(=O)N(CC(=O)N/N=C/c2ccc(-c3ccc([N+](=O)[O-])cc3)o2)c2ccccc2)cc1	62.0*	0.4	20.3	0.8	-25.2	1.3
O=C(O)c1ccc(NC(=O)C2(c3ccccc3)CCOCC2)cc1	-15.5	1.2	-13.9	1.1	-8.3	6.5
COc1ccc(OCC(=O)Nc2cccc(-c3nc4ccccc4[nH]3)c2)cc1	93.8*	0.1	64.6*	0.4	-5.1	8.9
O=C(NCc1ccccc1)c1ccccc1OCC(=O)N1CCCCC1	99.6*	0	72.8*	0.3	3.1	-2.8
CCOc1ccc2[nH]c(=O)c(C(c3nnnn3C3CCCCC3)N3CCN(C)CC3)cc2c1 (centres undefined)	-5.3	1.1	-6.0	1.1	nt	nt
Cc1cc2c3nonc3ccc2n1C	-12.6	1.1	22.4	0.8	-2.7	-3.7
N#C/C(=C(/O)COC(=O)CCC1CCCCC1)c1nc2ccccc2[nH]1	48.7	0.5	9.7	0.9	-1.1	-17.2
COc1ccc(OC)c(NC(=O)CSc2nnnn2-c2ccc3c(c2)OCO3)c1	-6.2	1.1	3.7	1	-11.7	4.1
Nc1cc(N)nc(SCCN2CCCCC2)n1	9.4	0.9	1.9	1	-2.2	-28.7
COc1ccc(CCNC(=O)C2CC(c3ccccc3[N+](=O)[O-])=NO2)cc1 (centres undefined)	39.5	0.6	20.6	0.8	-4.3	-3.9
Cc1ccc(-n2c(SCc3ccc(C#N)cc3)nnc2-c2ccccn2)cc1	50.8*	0.5	50.5*	0.5	-0.4	-10.8
CN(c1ccc(C(=O)Nc2ccccc2Sc2ccccc2)cc1)S(C)(=O)=O	46.5	0.5	30.2	0.7	-8.8	-13.1

Assay outcomes (PubChem BioAssay)
